Data from PubChem BioAssay (NCATS).
Results filed as inconclusive are left out. Active and inactive are the calls of the source. Calls come from the whole dose curve; as a rule, active = well fitted inhibition curve with a large enough effect; inconclusive = small, poorly fitted or top-dose-only effect; inactive = flat fitted curve, though single readings scatter.

Assays:
[1] = qHTS profiling for inhibitors of Plasmodium falciparum proliferation (AID 504749); note: nearly all actives have a fitted effect of over 60% in size;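 for activity, negative = inhibition: 0% = DMSO vehicle and full inhibition = artemisinin control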; conditions: P. falciparum in erythrocytes, SYBR Green DNA, 72 h
How it was run: (§1)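 P. falciparum-infected erythrocytes (0.3% parasitemia, 2.5% hematocrit) incubated with compound 72 h at 37 C, 5% CO2. Parasite DNA detected by SYBR Green after lysis, overnight at room temperature; normalised to 0.29 uM artemisinin and DMSO.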

[2] = system: 3D7; assay: as above; conditions: P. falciparum in erythrocytes, SYBR Green DNA, 72 h; series mostly up to 28.7 µM
How it was run: as §1

[3] = system: 7G8; assay: as above; conditions: P. falciparum in erythrocytes, SYBR Green DNA, 72 h; series mostly up to 28.7 µM
How it was run: as §1

[4] = system: AA1029; assay: as above; conditions: P. falciparum in erythrocytes, SYBR Green DNA, 72 h; series mostly up to 28.7 µM
How it was run: as §1

[5] = system: AS120; assay: as above; conditions: P. falciparum in erythrocytes, SYBR Green DNA, 72 h; series mostly up to 28.7 µM
How it was run: as §1

[6] = system: ATS189; assay: as above; conditions: P. falciparum in erythrocytes, SYBR Green DNA, 72 h; series mostly up to 28.7 µM
How it was run: as §1

[7] = system: ATS95; assay: as above; conditions: P. falciparum in erythrocytes, SYBR Green DNA, 72 h; series mostly up to 28.7 µM
How it was run: as §1

[8] = system: C2A; assay: as above; conditions: P. falciparum in erythrocytes, SYBR Green DNA, 72 h; series mostly up to 28.7 µM
How it was run: as §1

[9] = system: CP185; assay: as above; conditions: P. falciparum in erythrocytes, SYBR Green DNA, 72 h; series mostly up to 28.7 µM
How it was run: as §1

[10] = system: CP191; assay: as above; conditions: P. falciparum in erythrocytes, SYBR Green DNA, 72 h; series mostly up to 28.7 µM
How it was run: as §1

[11] = system: CP192; assay: as above; conditions: P. falciparum in erythrocytes, SYBR Green DNA, 72 h; series mostly up to 28.7 µM
How it was run: as §1

[12] = system: CP194; assay: as above; conditions: P. falciparum in erythrocytes, SYBR Green DNA, 72 h; series mostly up to 28.7 µM
How it was run: as §1

[13] = system: CP201; assay: as above; conditions: P. falciparum in erythrocytes, SYBR Green DNA, 72 h; series mostly up to 28.7 µM
How it was run: as §1

[14] = system: CP203; assay: as above; conditions: P. falciparum in erythrocytes, SYBR Green DNA, 72 h; series mostly up to 28.7 µM
How it was run: as §1

[15] = system: CP211; assay: as above; conditions: P. falciparum in erythrocytes, SYBR Green DNA, 72 h; series mostly up to 28.7 µM
How it was run: as §1

[16] = system: CP215; assay: as above; conditions: P. falciparum in erythrocytes, SYBR Green DNA, 72 h; series mostly up to 28.7 µM
How it was run: as §1

[17] = system: CP217; assay: as above; conditions: P. falciparum in erythrocytes, SYBR Green DNA, 72 h; series mostly up to 28.7 µM
How it was run: as §1

[18] = system: CP237; assay: as above; conditions: P. falciparum in erythrocytes, SYBR Green DNA, 72 h; series mostly up to 28.7 µM
How it was run: as §1

[19] = system: CP238; assay: as above; conditions: P. falciparum in erythrocytes, SYBR Green DNA, 72 h; series mostly up to 28.7 µM
How it was run: as §1

[20] = system: CP247; assay: as above; conditions: P. falciparum in erythrocytes, SYBR Green DNA, 72 h; series mostly up to 28.7 µM
How it was run: as §1

[21] = at 28.7 µM (top of the series), parasite line A
[22] = at 28.7 µM (top of the series), parasite line B
Potency is the fitted concentration of half-maximal effect.

COc1cccc2c1C(=O)c1c(O)c3c(c(O)c1C2=O)C[C@@](O)(C(C)=O)C[C@@H]3O[C@H]1C[C@H](N)[C@H](O)[C@H](C)O1
active: Potency ([1]; parasite line A) 3.55 µM | Potency ([1]; parasite line B) 7.08 µM | Potency [2] 2 µM | Potency [3] 1.26 µM | Potency [4] 4.47 µM | Potency [5] 3.98 µM | Potency [6] 8.91 µM | Potency [7] 4.47 µM | Potency [8] 3.16 µM | Potency [9] 4.47 µM | Potency [10] 3.16 µM | Potency [11] 6.01 µM | Potency [12] 7.57 µM | Potency [13] 9.53 µM | Potency [14] 8.49 µM | Potency [15] 3.79 µM | Potency [16] 7.57 µM | Potency [17] 1 µM | Potency [18] 1 µM | Potency [19] 3.98 µM | Potency [20] 1.41 µM

CC(C)(CO)[C@@H](O)C(=O)NCCCO
inactive: activity, negative = inhibition [1, 21] 10.4% | activity, negative = inhibition [1, 22] -1.02% | Potency [2] | Potency [3] | Potency [4] | Potency [5] | Potency [6] | Potency [7] | Potency [8] | Potency [9] | Potency [10] | Potency [11] | Potency [12] | Potency [13] | Potency [14] | Potency [15] | Potency [16] | Potency [17] | Potency [18] | Potency [19] | Potency [20]

Cc1c(C)n(CCN(C)C)c2ccc(C(=O)OCCN(C)C)cc12
inactive: activity, negative = inhibition [1, 21] -7.71% | activity, negative = inhibition [1, 22] -8.88% | Potency [2] | Potency [4] | Potency [5] | Potency [6] | Potency [7] | Potency [8] | Potency [9] | Potency [10] | Potency [11] | Potency [12] | Potency [13] | Potency [14] | Potency [15] | Potency [16] | Potency [17] | Potency [19] | Potency [20]
active: Potency [3] 8.91 µM | Potency [18] 11.2 µM

COc1ccc(/C=C/C(=O)c2ccc(OC)cc2OC)cc1
active: Potency ([1]; parasite line A) 3.16 µM | Potency ([1]; parasite line B) 8.91 µM | Potency [2] 10 µM | Potency [3] 5.01 µM | Potency [4] 6.31 µM | Potency [5] 8.91 µM | Potency [6] 5.62 µM | Potency [7] 11.2 µM | Potency [8] 11.2 µM | Potency [9] 8.91 µM | Potency [10] 3.16 µM | Potency [11] 13.5 µM | Potency [12] 12 µM | Potency [13] 8.49 µM | Potency [14] 13.5 µM | Potency [15] 6.75 µM | Potency [16] 6.75 µM | Potency [17] 5.01 µM | Potency [18] 11.2 µM | Potency [19] 11.2 µM | Potency [20] 4.47 µM

Nc1cc(Cl)c(NC2=NCCN2)c(Cl)c1
inactive: activity, negative = inhibition [1, 21] 18.9% | activity, negative = inhibition [1, 22] 15.3% | Potency [2] | Potency [3] | Potency [4] | Potency [5] | Potency [6] | Potency [7] | Potency [8] | Potency [9] | Potency [10] | Potency [11] | Potency [12] | Potency [13] | Potency [14] | Potency [15] | Potency [16] | Potency [17] | Potency [18] | Potency [19] | Potency [20]

NC(CO)(CO)CO
inactive: activity, negative = inhibition [1, 21] 6.7% | activity, negative = inhibition [1, 22] -0.553% | Potency [2] | Potency [3] | Potency [4] | Potency [5] | Potency [6] | Potency [7] | Potency [8] | Potency [9] | Potency [10] | Potency [11] | Potency [12] | Potency [13] | Potency [14] | Potency [15] | Potency [16] | Potency [17] | Potency [18] | Potency [19] | Potency [20]

CCC(=O)c1c(O)cc(O)cc1O
inactive: activity, negative = inhibition [1, 21] -1.33% | activity, negative = inhibition [1, 22] 0.647% | Potency [2] | Potency [3] | Potency [4] | Potency [5] | Potency [6] | Potency [7] | Potency [8] | Potency [9] | Potency [10] | Potency [11] | Potency [12] | Potency [13] | Potency [14] | Potency [15] | Potency [16] | Potency [17] | Potency [18] | Potency [19] | Potency [20]

CCCCOc1ccc(OCCCN2CCOCC2)cc1
inactive: activity, negative = inhibition ([1]; at 12.8 µM (top of the series), parasite line A) 9.41% | activity, negative = inhibition ([1]; at 12.8 µM (top of the series), parasite line B) 8.45% | Potency [2] | Potency [3] | Potency [4] | Potency [5] | Potency [6] | Potency [7] | Potency [8] | Potency [9] | Potency [10] | Potency [11] | Potency [12] | Potency [13] | Potency [14] | Potency [15] | Potency [16] | Potency [17] | Potency [18] | Potency [19] | Potency [20]

COc1cc(NS(C)(=O)=O)ccc1Nc1c2ccccc2nc2ccccc12
active: Potency ([1]; parasite line A) 2 µM | Potency ([1]; parasite line B) 3.16 µM | Potency [2] 2 µM | Potency [3] 1.26 µM | Potency [4] 3.55 µM | Potency [5] 2.24 µM | Potency [6] 3.98 µM | Potency [7] 3.55 µM | Potency [8] 1.78 µM | Potency [9] 4.47 µM | Potency [10] 0.794 µM | Potency [11] 5.36 µM | Potency [12] 4.78 µM | Potency [13] 5.36 µM | Potency [14] 4.26 µM | Potency [15] 4.78 µM | Potency [16] 3.38 µM | Potency [17] 3.16 µM | Potency [18] 1.58 µM | Potency [19] 4.47 µM | Potency [20] 1.26 µM

CN1C(CCl)Nc2cc(Cl)c(S(N)(=O)=O)cc2S1(=O)=O (stereo unspecified)
inactive: activity, negative = inhibition [1, 21] 6.24% | activity, negative = inhibition [1, 22] -11.6% | Potency [2] | Potency [3] | Potency [4] | Potency [5] | Potency [6] | Potency [7] | Potency [8] | Potency [9] | Potency [10] | Potency [11] | Potency [12] | Potency [13] | Potency [14] | Potency [15] | Potency [16] | Potency [17] | Potency [18] | Potency [19] | Potency [20]

O=C1CCC(c2ccc(-n3ccnc3)cc2)=NN1
inactive: activity, negative = inhibition [1, 21] 16% | activity, negative = inhibition [1, 22] 14.3% | Potency [2] | Potency [3] | Potency [4] | Potency [5] | Potency [6] | Potency [7] | Potency [8] | Potency [9] | Potency [10] | Potency [11] | Potency [12] | Potency [13] | Potency [14] | Potency [15] | Potency [16] | Potency [17] | Potency [18] | Potency [19] | Potency [20]
